Screening data deposited in PubChem by National Center for Advancing Translational Sciences (NCATS).
Giardia kill – kills Giardia lamblia; Giardia lamblia trophozoite viability; actives 0.15% (n = 340,000); activity change, % at 7.66 µM, hits read low; in the data active means activity change below about -80%; inconclusive means between about -30% and that limit;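 further: parasites exposed to compound for two days anaerobically before the ATP read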
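Anaerobic 48 hrs incubation at 37 deg C of 100 trophozoites/well with test compounds; ATPLite 1-Step luminescence, 15-30 min RT, reports cellular ATP as viability.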
MCF10A rerep – induces DNA re-replication in MCF 10a normal breast cells; MCF 10A DNA re-replication, Hoechst nuclear intensity, 48 h; Potency, µM (highest dose often 46.1 µM), hits mostly activators; actives 2.9% (n = 350,000); further: nearly all actives have a fitted effect of over 50% in size
uPA surface inh – cell surface uPA generation inhibition; Potency, µM (highest dose often 38.3 µM), usual class: inhibitors; actives 0.31% (n = 330,000); cell surface uPA generation assay, qHTS; active means well fitted inhibition curve with a large enough effect; inconclusive means small, poorly fitted or top-dose-only effect; inactive means no such curve, though single readings can be large or run the other way; tested in mouse RAW 264.7 cells; further: nearly all actives have a fitted effect of over 55% in size
SW480 rerep – induces DNA re-replication in SW480 colon adenocarcinoma cells | SW480 DNA re-replication, Hoechst DNA content imaging, 48 h | Potency, µM (highest dose often 46.1 µM), most hits filed as activators | actives 1.8% (n = 340,000) | AID 624297; further: nearly all actives have a fitted effect of over 55% in size
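Quantitative HTS format with DMSO vehicle controls; 48 hr drug incubation at 37 C, then 40 min Hoechst staining and scanning imager measurement at 405 nm excitation.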
Each line names hits and unclear results; the compound was inactive in the other large screens. Hits are enriched below; roughly 4.3% of the tested compounds scored in any of these assays. Unless noted, the call rests on the fitted dose curve; in most records, active means well fitted activation curve with a large enough effect; inconclusive means small, poorly fitted or top-dose-only effect; inactive means no such curve, though single readings can be large or run the other way.

O=C(Nc1ccon1)c1ccc(OC2CCCC2)cc1	Giardia kill inconclusive, uPA surface inh 10µM
CCCCC[C@H](O)/C=C/[C@@H]1[C@H]2C/C(=C/CCCC(=O)O)O[C@H]2C[C@H]1O	none (no result: Giardia kill, uPA surface inh)
CCOC(=O)c1c(NC(=O)CSc2nnnn2-c2ccc3c(c2)OCCO3)sc(C)c1C	MCF10A rerep 18µM
Cc1sc(NC(=S)NC(=O)c2ccco2)c(C(N)=O)c1C	none
COC(=O)C=CC(=NNc1ccccc1)c1ccccc1	MCF10A rerep 18µM, SW480 rerep inconclusive
COCCCNC(=S)N1CCN(S(C)(=O)=O)CC1	none
O=c1cc(CN2CCN(C/C=C/c3ccccc3)CC2)c2cc(O)c(-c3ccccc3)cc2o1	SW480 rerep 18µM
CC[C@H]1CCCCc2ccccc2[C@@H](C(=O)C[C@@H](O)CC(C)=O)OC1=O	SW480 rerep inconclusive
O=C1/C(=C/c2ccncc2)CCc2ccccc21	MCF10A rerep inconclusive, SW480 rerep 21µM
O=C(/C=C/c1ccccc1)NCCO	none (no result: Giardia kill, uPA surface inh)
CCN(CC(=O)Nc1cc(Cl)ccc1C)C(=O)C1CC(=O)N(Cc2ccccc2)C1 (stereo unspecified)	MCF10A rerep inconclusive, SW480 rerep 0.164µM
C#CC(C)(C)NC(=O)c1ccc(-c2ccccc2F)cc1	none
COc1ccc(S(=O)(=O)Nc2ccccc2C(=O)NCc2cccnc2)cc1	MCF10A rerep inconclusive, SW480 rerep inconclusive
Cc1cccc(C)c1Nc1c(-c2ccccn2)nc2ccccn12	MCF10A rerep inconclusive, uPA surface inh 4.5µM, SW480 rerep inconclusive
O=C1C=C(O)c2cccc(O)c2C1=O	MCF10A rerep inconclusive
O=C(O)c1ccc(N=c2oc3cc(O)ccc3cc2C(=O)NCc2ccccc2)cc1	MCF10A rerep inconclusive
O=[N+]([O-])c1nn(-c2ccc(Cl)cc2)n(O)c1=NCc1ccncc1	Giardia kill inconclusive, uPA surface inh 13µM
Cc1cccc(C2NC(=O)c3ccccc3N2)c1 (stereo unspecified)	MCF10A rerep 14.6µM, SW480 rerep 16.4µM
O=C(NC1CCCC(C(F)(F)F)C1)c1ccc([N+](=O)[O-])o1 (stereo unspecified)	Giardia kill -90.7, MCF10A rerep 6.51µM, uPA surface inh inconclusive
COc1ccc(NCC(=O)Nc2ccc(Br)cc2F)c(OC)c1	MCF10A rerep inconclusive, SW480 rerep 6.51µM
CCCN1CCC(N(CCc2ccccc2)Cc2ccccc2)CC1	none
CCC(C)(C)c1ccc(OCCCC[n+]2ccc(C)cc2)c(C(C)(C)CC)c1	MCF10A rerep 23.1µM, uPA surface inh inconclusive
FC(F)(F)c1cc(-c2cccs2)nc2cc(-c3ccccc3)nn12	MCF10A rerep 16µM, SW480 rerep inconclusive
O=C(NCC1CCCO1)c1cccc2c1C(=O)c1ccc(N3CCC(Cc4ccccc4)CC3)cc1S2(=O)=O (stereo unspecified)	MCF10A rerep 3.66µM, uPA surface inh inconclusive
Cn1c2ccccc2c2nnc(SCCOc3ccccc3)nc21	none (no result: MCF10A rerep, uPA surface inh, SW480 rerep)
O=C1Cc2c([nH]c3ccc([N+](=O)[O-])cc23)-c2ccccc2N1	MCF10A rerep inconclusive, SW480 rerep inconclusive
Cc1ccccc1Oc1cc(-n2ncc(Cl)c(Cl)c2=O)ncn1	MCF10A rerep 0.73µM, uPA surface inh 2.2µM, SW480 rerep inconclusive
Cc1cc(Nc2ccccc2)nc2cc(O)ccc12	MCF10A rerep 21µM, SW480 rerep inconclusive
Cc1ccc(S(=O)(=O)NC(=NC(C)C)c2ccccc2)cc1	MCF10A rerep 0.517µM, SW480 rerep inconclusive
CCN(CC)c1ccc2cc(C(N)=O)c(=N)oc2c1	MCF10A rerep 18.4µM, SW480 rerep inconclusive
COc1ccccc1-c1cc(C(F)(F)F)n2ncc(S(=O)(=O)c3ccccc3)c2n1	SW480 rerep 23µM
NNC(=O)c1cc2cc(Oc3ccccc3)ccc2[nH]1	MCF10A rerep inconclusive, SW480 rerep 5.8µM
CC(NC(=O)c1ccc(F)cc1)C(=O)NC1=NCCS1 (stereo unspecified)	SW480 rerep 6.51µM
CCCC1=NN2C(=N)/C(=C\c3cc(C)n(-c4cccc(C)c4)c3C)C(=O)N=C2S1	MCF10A rerep inconclusive
Cc1ccnc(Nc2nc(-c3sc(C)nc3C)cs2)c1	MCF10A rerep 23.1µM, SW480 rerep inconclusive
Cc1ccc(C2NC(=O)c3ccccc3N2)c(C)c1 (stereo unspecified)	MCF10A rerep 6.51µM, SW480 rerep inconclusive
O=C(NC12CC3CC(CC(C3)C1)C2)N1CCN(C2CCCCC2)CC1	MCF10A rerep 2.1µM
COc1ccc(NS(=O)(=O)c2cccc(C(=O)N3CCN(S(=O)(=O)c4ccccc4)CC3)c2)cc1	none
CN(c1ccccc1)S(=O)(=O)c1ccc(Cl)nc1	none
O=C(NC1CCCCC1)c1cccc2c1C(=O)c1ccc(-c3ccc(OC(F)(F)F)cc3)cc1S2(=O)=O	MCF10A rerep 0.92µM
CN(C(=O)COC(=O)C1COc2ccccc2O1)C1(C#N)CCCCC1 (stereo unspecified)	none
CCCCNc1ncnc2c1cnn2-c1ccccc1	MCF10A rerep inconclusive, SW480 rerep 6.5µM
COc1ccc2nc(NC(=O)Nc3cccc4ccccc34)sc2c1	MCF10A rerep 9.2µM
COc1ccc(NC(=O)c2ccccc2NS(=O)(=O)c2ccc(CNC(C)=O)cc2)c(OC)c1	MCF10A rerep 5.17µM
Cc1ccc(OCC(=O)NNC(=O)CCC(=O)Nc2ccc(C)cc2C)cc1	none
Cc1c(N2C(=O)/C(=C/c3ccc(N(C)C)cc3)N(C)C2=S)c(=O)n(-c2ccccc2)n1C	none
Cc1nc(C)c(C(=O)OCC(=O)N(C)c2ccccc2)s1	none
COc1ccc(CC(=O)N2CCN(c3ccccn3)CC2)cc1OC	none
Clc1ccc(SCc2csc(N3CCOCC3)n2)cc1	none
O=C(NCCCO)c1cc2ccccc2[nH]1	none
CCOC(=O)C1(N(CC)CC)Sc2cc(C)ccc2NC1=O (stereo unspecified)	MCF10A rerep inconclusive, SW480 rerep inconclusive
COC(=O)/C(=C\Nc1ccc(Cl)cc1Cl)NC(=O)c1ccc(OC)cc1	MCF10A rerep 18.4µM, SW480 rerep 6.51µM
NNc1nc2ccccc2c(=O)n1Cc1ccccc1	none
Cc1ncc([N+](=O)[O-])n1CCOC(=O)NC(NCc1cccnc1)C(Cl)(Cl)Cl (stereo unspecified)	Giardia kill -92
COc1ccc(NC(=S)Nc2ccc(Oc3ccccc3)cc2)cc1	none
O=C(CN1CCN(S(=O)(=O)c2ccc(Br)cc2)CC1)N/N=C/c1ccc(Cl)c([N+](=O)[O-])c1	MCF10A rerep 16µM
c1ccc(CNc2nc(N3CCN(Cc4ccccc4)CC3)nc3ccccc23)cc1	MCF10A rerep 7.3µM, SW480 rerep inconclusive
CCOC(=O)C1(CCCc2ccccc2)CCN(C(=O)CCC2=NNC(=O)CC2)CC1	none
